a7 integrin act: activators of alpha7 integrin expression for muscular dystrophy; alpha7betagal myoblasts, beta-gal FDG fluorescence, 48 h; Potency, µM (doses to about 38.3 µM), without a hit: at the highest dose activation, hits mostly activators; actives 0.064% (n = 350,000); active = well fitted activation curve with a large enough effect; inconclusive = small, poorly fitted or top-dose-only effect; inactive = no such curve, though single readings can be large or run the other way;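 also: potency is read from the fitted curve at half-maximal effect; 100% = response of the positive control SU9516; nearly all actives have a fitted effect of over 60% in size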
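Alpha7betagal+/- myoblasts (passage 13) were plated 16-24 hr, then exposed to compounds (1:260 dilution of DMSO stock) for 48 hours at 37C. After MPER lysis, β-galactosidase reporter activity was read as FDG fluorescence (ex 480/em 540) after 30 minutes.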
D3 ag: D3 dopamine receptor (human) agonism; P35462; D3R DiscoveRx beta-arrestin cells, luminescence, 90 min; max activation, %; actives 0.58% (n = 410,000); AID 652048; in the data active = max activation above about 30%; also: 0% is about no effect
Target sequence (P35462 whole entry, looked up): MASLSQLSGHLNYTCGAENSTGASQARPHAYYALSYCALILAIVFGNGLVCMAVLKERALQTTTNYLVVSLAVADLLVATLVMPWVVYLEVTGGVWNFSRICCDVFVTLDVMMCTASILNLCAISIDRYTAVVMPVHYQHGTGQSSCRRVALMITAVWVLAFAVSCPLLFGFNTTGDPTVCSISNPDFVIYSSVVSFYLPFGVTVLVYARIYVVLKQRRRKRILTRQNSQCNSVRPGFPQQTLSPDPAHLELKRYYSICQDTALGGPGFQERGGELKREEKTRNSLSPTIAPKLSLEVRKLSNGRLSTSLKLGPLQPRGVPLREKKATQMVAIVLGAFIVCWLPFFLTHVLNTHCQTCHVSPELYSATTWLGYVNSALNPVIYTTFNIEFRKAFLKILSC
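Agonist-mode cell screen: cells plated at 1500/well and incubated overnight at 37 °C, then exposed to library compounds for 90 min at 37 °C. Detection reagent was added for 30–60 min at room temperature, and luminescence was read.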
DRD3 antagonist: antagonists of human D3 dopamine receptor; P35462; D3R cells, DiscoveRx beta-arrestin luminescence, antagonist mode; stronger effect = lower value; max response, negative = inhibition, %; actives 2.5% (n = 360,000); in the data active = max response below about -50%; inconclusive = no clear call, values can overlap the other calls; also: % is scaled to controls: 0 for no effect and ±100 for the full control effect
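Cells plated overnight at 1500 cells/well, then exposed to library compounds with dopamine controls for 90 minutes at 37 degrees C. DiscoveRx reagent added for 30–60 minutes at room temperature; luminescence read, quantitative HTS format.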
* hit, by the source's call; ? = inconclusive; . = not tested or not shown; [ ] = another dose, or the depositor's remark. Compounds with a hit are over-represented: about 2.9% of the library has one in this group of screens.

SMILES | a7 integrin act | D3 ag | DRD3 antagonist
CCOC(=O)NN=C1CN(S(=O)(=O)c2ccc(C)cc2)C1 | -25% | -6 | 0
CCCN1CCc2c(sc(NC(=O)c3ccc(S(=O)(=O)N(C)c4ccccc4)cc3)c2C(=O)NC)C1 | -23% | -13 | 0
CCOc1ccc(NC(=O)CSc2nnc(NC(=O)Nc3ccccc3)s2)cc1 | . | 4 | .
COc1cc(OC)cc(OC(=O)c2ccc3c(=O)n4c(nc3c2)CCC4)c1 | 15% | 0 | 5
Cc1ccc(NC(=S)NNC(=S)Nc2cccc(C(F)(F)F)c2)cc1 | -41% | 1 | -28
COc1ccc(/C=N\NC(=O)C2COc3ccccc3O2)cc1O (stereo not given) | 3% | -9 | -24
Cc1ccc2oc(=O)c3cc(C(=O)NCCCN4CCCCCC4)sc3c2c1 | -44% | -10 | -12
CC(=O)NC1=NN(C(C)=O)C(C)(c2cccs2)S1 (stereo not given) | -6% | -12 | -19
CO[C@H]1/C=C/O[C@@]2(C)Oc3c(C)c(O)c4c(O)c(c(C=NN5CCN(C)CC5)c(O)c4c3C2=O)NC(=O)/C(C)=C\C=C\[C@H](C)[C@H](O)[C@@H](C)[C@@H](O)[C@@H](C)[C@H](OC(C)=O)[C@@H]1C | . | -32 | ?
COc1ccccc1S(=O)(=O)NCc1ccc(C(=O)NC2CCC(O)CC2)cc1 (stereo not given) | 13% | 3 | 11
COc1cccc(Nc2nc3ccccc3nc2NS(=O)(=O)c2ccc(NC(C)=O)cc2)c1 | 3% | -7 | -28
O=C(O)COc1ccc2occ(C(=O)c3ccccc3)c2c1 | 17% | -2 | ?
OCCC1CN(C/C(Cl)=C/c2ccccc2)CCN1C1CCCC1 (stereo not given) | 7% | -9 | -19
C/C(=N/NC(=O)c1cccc(Br)c1)C1CC2CCC1C2 (stereo not given) | 5% | -14 | 24
CC(=O)NC(CC(=O)OC(C)C(=O)Nc1ncc(Cl)cc1Cl)c1ccccc1 (stereo not given) | 20% | -4 | 10
C=CC[C@H](CC(=O)N(CCO)Cc1ccccc1)C(=O)N[C@@H](C)COC(=O)[C@H](CC=C)CC(=O)OC(C)(C)C | 15% | 43* | 17
CO[C@@H]1CN(C)C(=O)c2cc(NC(=O)NC3CCCCC3)ccc2OC[C@@H](C)N(CCc2ccccc2)C[C@H]1C | . | 2 | -16
Cc1cc(C(C)(C)C)ccc1OCCn1ccnc1 | -29% | 2 | -64*
COc1ccc(NC(=O)CSc2nnc(Cc3cccs3)n2-c2ccc(C)cc2)cc1 | -27% | 81* | 54
CCn1cc(C(=O)NCC2CCCO2)c(=O)c2cc(S(=O)(=O)N(C)C3CCCCC3)ccc21 (stereo not given) | 8% | -1 | -52*
C[C@H](CO)N1C[C@H](C)[C@@H](CN(C)C(=O)c2ccc(F)cc2)Oc2cc(Br)ccc2S1(=O)=O | 9% | -4 | -95*
CC1CCN(C2=NC(=O)/C(=C/c3ccccc3F)S2)CC1 | -19% | -41 | -24
Oc1ccc(C[C@H]2CN([C@@H](Cc3ccc(O)cc3)CN3CCC[C@@H]3CN3C(=S)NC[C@@H]3Cc3ccccc3)C(=S)N2CCc2ccccc2)cc1 | . | -19 | -53*
CN1c2ccccc2C(O)=C(C(=S)Nc2ccccc2)S1(=O)=O | 9% | -1 | -86*
c1ccc(CCCCN2CCN=C2Nc2ccccc2)cc1 | 0% | -32 | 4
SMILES | a7 integrin act | D3 ag | DRD3 antagonist
CNc1cnc(-c2cccc(C(=O)N3CCOCC3)c2)cn1 | . | -8 | 0
O=C(NCCN1CCN(c2ccccc2)CC1)C1CCN(S(=O)(=O)c2cccs2)CC1 | 6% | 46* | -27
O=C(NCc1ccc(Cl)cc1)c1ccc(-c2ccc(F)c(F)c2)c2ccoc12 | . | -9 | 0
CCCSc1nn2c(=O)c3ccccc3nc2s1 | 15% | -3 | -51*
Cc1cc(=O)oc2cc(OCC(=O)NC3(C#N)CCCCC3)ccc12 | 17% | 3 | -15
CC(C)Cc1nnc(NC(=O)CN2C(=O)C3CCCCC3C2=O)s1 (stereo not given) | 8% | -10 | -14
Cc1ccc(C(=O)CSc2nc(C)cc(=O)[nH]2)cc1 | -1% | 5 | 4
COCCCNc1nc2ccccc2nc1NS(=O)(=O)c1cccs1 | -5% | -3 | -64*
CNC(=O)C[C@@H]1CC[C@@H]2[C@H](COC[C@H](O)CN2S(=O)(=O)c2ccccc2Cl)O1 | . | -6 | -2
C=CCn1c2ccccc2c2nnc(SCCN3CCCCC3)nc21 | -40% | -16 | ?
Cc1ccccc1OCCCN1CCCC1 | -19% | -44 | -60*
CC(=O)NC(c1ccc(C(C)C)cc1)c1c(O)ccc2ccccc12 (stereo not given) | 11% | -13 | 71
O=C(OCc1ccccc1)N1CCC2CC1c1cc(/C=C/CCCSc3ncccn3)ccc12 (stereo not given) | -3% | -11 | ?
CC(C)(C)c1ccc(OCCN2CCCC2)cc1 | -21% | -20 | -94*
COc1cc(NC(=O)CC2C(=O)N(c3cccc(C)c3)C(=O)N2Cc2ccco2)cc(OC)c1 (stereo not given) | . | 62* | .
COc1ccc(-c2cc(C(=O)Nc3ccc(OC)c(OC)c3)[nH]n2)c(C)c1 | . | -15 | -60*
CC(C)(C)c1ccc(C(=O)OCc2c(-c3ccccc3)ncc3ccccc23)cc1 | -22% | 0 | ?
CCC1Oc2ccc(C)cc2N(CC(=O)NCCCN2CCCCC2C)C1=O (stereo not given) | 2% | -1 | -13
CCN(Cc1nc2ccccc2c(=O)[nH]1)C(=O)C1CC(=O)N(c2cccc3ccccc23)C1 (stereo not given) | -23% | 6 | 1
COc1ccc(NC(=O)COC(=O)CCSc2ccccc2)cc1OC | 0% | -15 | -26
O=C(C1CCCN(S(=O)(=O)c2cccc3nonc23)C1)N1CCC(Cc2ccccc2)CC1 (stereo not given) | -24% | -1 | -53*
C=CCn1cc(/C=N/Nc2nc3ccccc3[nH]2)c2ccccc21 | -24% | -32 | -70*
CN(C)c1ccc(/C=C/c2ccc3c4ccccc4ccc3[n+]2-c2ccccc2)cc1 | -21% | 5 | 4
CC1(C(=O)NS(=O)(=O)c2cccc(F)c2)CCN1C(=O)c1ccco1 (stereo not given) | . | -10 | 0
O=c1[nH]c2ccccc2nc1-c1nnnn1C1CCCC1 | . | -9 | 0
SMILES | a7 integrin act | D3 ag | DRD3 antagonist
Cc1cccc(C)c1NC(=O)c1nc(S(=O)(=O)Cc2ccccc2)ncc1Cl | -74% | -23 | -64*
O=c1[nH]cnc2ccc([N+](=O)[O-])cc12 | 0% | 1 | -9
O=C1C2=C(CCCC2)C(=O)N1CNc1ccccc1 | 18% | 2 | 2
Cc1cccc2cc(C#N)c(SCCN3CCCCC3)nc12 | -28% | -14 | ?
O=[N+]([O-])c1cccc(COc2cccc(CN3CCCCC3)c2)c1 | -17% | -62 | -77*
Cc1cccc(CS(=O)(=O)c2ncc(Cl)c(C(=O)Nc3nc4ccc(F)cc4s3)n2)c1 | . | -17 | .
S=C1NCCc2ccccc2C1c1ccccc1 (stereo not given) | -24% | 5 | ?
Cc1ccccc1CNC(=O)C(C)Sc1ccccc1 (stereo not given) | -13% | 1 | -17
O=C(Nc1cccc(-c2nnco2)c1)c1cccs1 | -14% | 1 | -7
COc1cccc(C=C2Cc3ccccc3C2=O)c1 | . | 6 | 10
